Assay results: PubChem BioAssay (NCI)
About 83,000 compounds went through this panel and 20% of them were active in at least one assay; those are over-represented in the sample as a whole.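 Results are percent growth after 48 hours of single-concentration exposure. 100 means growth as in untreated cells, lower positive values show inhibition; negative values down to -100 show cell death.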 Active and inactive are the calls of the source. Rule for the calls: active = growth percent below 10; inactive = the rest.

Assays:
Test in all cases: NCI-60 one-dose screen, 48 h (100 = growth as untreated, 0 = no growth, -100 = all killed)
[1] = test system: DU-145 prostate; details: 10 µM unless noted
[2] = test system: MALME-3M melanoma; details: 10 µM unless noted
[3] = test system: MDA-MB-231 breast; details: 10 µM unless noted
[4] = test system: RXF 393 renal; details: 10 µM unless noted
[5] = test system: SF-268 CNS; details: 10 µM unless noted
[6] = test system: SF-295 CNS; details: 10 µM unless noted
[7] = test system: SF-539 CNS; details: 10 µM unless noted
[8] = test system: UACC-257 melanoma; details: 10 µM unless noted
[9] = test system: M14 melanoma; details: 10 µM unless noted
[10] = test system: HCT-15 colon; details: 10 µM unless noted
[11] = test system: HT29 colon; details: 10 µM unless noted
[12] = test system: SNB-75 CNS; details: 10 µM unless noted
[13] = test system: SNB-19 CNS; details: 10 µM unless noted
[14] = test system: U251 CNS; details: 10 µM unless noted
[15] = test system: PC-3 prostate; details: 10 µM unless noted
[16] = test system: UACC-62 melanoma; details: 10 µM unless noted
[17] = test system: LOX IMVI melanoma; details: 10 µM
[18] = test system: SK-MEL-28 melanoma; details: 10 µM unless noted

Measured: growth

COc1ccc(C(=O)Nc2n[nH]c(Nc3ccccc3)c2C#N)cc1
inactive: [1] 119% | [2] 97.8% | [3] 103% | [4] 118% | [5] 97.3% | [6] 92.8% | [7] 98.3% | [8] 137% | [9] 109% | [10] 102% | [11] 112% | [12] 112% | [13] 99.5% | [14] 111% | [15] 111% | [16] 99.6% | [17] 98.3% | [18] 103%

COc1ccc(NC(=O)Cn2c(/C=C/c3cccc([N+](=O)[O-])c3)nc3ccccc3c2=O)cc1
inactive: [1] 93.9% | [2] 77% | [3] 15.8% | [5] 71.6% | [6] 79.2% | [8] 98.8% | [9] 76.7% | [10] 78.2% | [11] 88% | [13] 72.9% | [14] 36.1% | [15] 94% | [16] 51.5% | [17] 50.8% | [18] 93.7%
active: [4] -6.3% | [7] 7.2% | [12] 1.99%

O=C(Nc1ccc(C(F)(F)F)cc1)Nc1ccc2oc(=O)ccc2c1
inactive: [1] 27.9% | [3] 14.6% | [4] 56.5% | [5] 50.9% | [7] 32.2% | [9] 16.3% | [10] 10.1% | [12] 44.1% | [13] 29.5% | [15] 13.6% | [16] 28% | [18] 37.6%
active: [2] -1.86% | [6] -7.66% | [8] 0.986% | [11] 9.84% | [14] -0.283% | [17] -83.8%

O=C(NNc1nc2cc(C(F)(F)F)ccc2n2cccc12)c1cnccn1
active: [1] -57.5% | [2] -57.2% | [3] -66.8% | [4] -74% | [5] -53.4% | [6] -92.1% | [7] -83% | [8] -83.9% | [9] -81.9% | [10] -49.6% | [11] 2.58% | [12] -69.4% | [13] -56.6% | [14] -95.5% | [15] -54.8% | [17] -67% | [18] -36.8%

COc1ccc(C(=O)/C=C/c2ccc(Cl)c(Cl)c2)cc1S(N)(=O)=O
inactive: [1] 25.2% | [2] 28% | [3] 20.7% | [5] 24.6% | [15] 10.1%
active: [4] -69.2% | [6] 7.4% | [7] -86.5% | [8] 1.95% | [9] -70.9% | [10] -37.9% | [11] -50.3% | [13] 5.07% | [14] -95.8% | [16] -4.38% | [17] -69% | [18] -33.7%

CC(=O)N1CCN(Cc2ccc3c(NNC(=O)c4cnccn4)nc4cc(F)ccc4n23)CC1
inactive: [1] 39.4% | [2] 30.4% | [3] 36.5% | [4] 54.2% | [5] 28.7% | [6] 10.7% | [8] 13.3% | [10] 30.3% | [11] 35.9% | [12] 65.7% | [13] 25.4% | [14] 13.1% | [15] 40.9% | [17] 10.3% | [18] 30.4%
active: [7] 6.02% | [9] -31.4% | [16] 9.03%

O=C1N/C(=N\c2nccs2)S/C1=C\C=C/c1ccccc1
active: [8] 8.23% | [9] -21% | [14] 8.95% | [16] -24%
inactive: [1] 49.1% | [2] 42.6% | [3] 51.6% | [4] 88.6% | [5] 39.2% | [6] 21.9% | [7] 13% | [10] 28.1% | [11] 25.5% | [12] 83.5% | [13] 26.6% | [15] 46.6% | [17] 28.3% | [18] 18%

O=C1Nc2ccc([N+](=O)[O-])cc2C1=Nc1ccccc1
inactive: [1] 114% | [2] 100% | [3] 95.3% | [4] 143% | [5] 98.9% | [6] 90.7% | [7] 91.8% | [8] 134% | [9] 104% | [10] 92.5% | [11] 122% | [12] 101% | [13] 96.6% | [14] 106% | [15] 94.4% | [16] 59.7% | [17] 97.2% | [18] 108%

NS(=O)(=O)c1ccc(-n2cc(-c3cccc(NC(=O)c4cc(N5CCOCC5)cc(C(F)(F)F)c4)c3)nn2)cc1
inactive: [1] 83% | [2] 54.1% | [3] 37.4% | [5] 41.1% | [6] 54% | [7] 19.3% | [8] 66.3% | [9] 78.8% | [10] 105% | [11] 103% | [12] 33.1% | [13] 40.8% | [15] 70.6% | [16] 41.1% | [17] 46.8% | [18] 36.9%
active: [14] 7.62%

COc1ccc(C(=O)/C=C/c2cccnc2)cc1S(N)(=O)=O
inactive: [1] 22% | [2] 77.5% | [3] 60.5% | [4] 54.1% | [5] 44.4% | [6] 38.9% | [8] 72.1% | [9] 66.2% | [11] 24% | [12] 64.2% | [13] 45.4% | [14] 11.2% | [15] 78.4% | [16] 74.8% | [18] 65.7%
active: [7] 3.62% | [10] 4.61% | [17] -15.3%

Cc1cc(N=C2NC(=O)CS2)n[nH]1
inactive: [1] 119% | [2] 94.8% | [3] 104% | [4] 128% | [5] 95.8% | [6] 101% | [7] 97.6% | [8] 118% | [9] 96.5% | [10] 104% | [11] 114% | [12] 107% | [13] 103% | [14] 110% | [15] 100% | [17] 94.6% | [18] 108%

O=C(Cn1c(/C=C/c2cccc([N+](=O)[O-])c2)nc2ccccc2c1=O)Nc1ccccc1
inactive: [1] 69.4% | [2] 75.1% | [3] 33.8% | [4] 55.5% | [5] 78.5% | [6] 68.5% | [8] 104% | [9] 70.6% | [10] 66.2% | [11] 71.1% | [12] 70.1% | [13] 81.3% | [14] 11.8% | [15] 78.4% | [16] 50.9% | [17] 33% | [18] 85.4%
active: [7] 8.73%

CN1CCN(c2ccc3c(c2)nc(NNC(=O)c2ncccn2)c2cccn23)CC1
active: [1] 1.57% | [2] -41.8% | [3] -45.8% | [4] -53.6% | [5] -15.7% | [6] -90% | [7] -83% | [9] -53.5% | [10] 1.47% | [12] -46.9% | [14] -38.7% | [15] 6.1% | [16] -35.1% | [17] -62.8% | [18] -27.6%
inactive: [8] 17.8% | [11] 11.2% | [13] 16.5%

COc1ccccc1/C=C/C(=O)c1ccc(OC)c(S(N)(=O)=O)c1
active: [3] 7.39% | [4] -0.859% | [7] -4.72% | [9] 8.83% | [10] 7.53% | [12] 8.99% | [14] 5.14% | [17] 1.03%
inactive: [1] 26.4% | [2] 50% | [5] 21% | [6] 21.8% | [8] 59.6% | [11] 18.7% | [15] 48.5% | [16] 44.4% | [18] 38.7%

COc1ccc(C(=O)/C=C/c2c(F)cccc2Cl)cc1S(N)(=O)=O
inactive: [2] 12.7% | [3] 17.2% | [5] 24.4% | [6] 12.7% | [8] 12.7% | [12] 29.7% | [13] 19.6% | [15] 18.8% | [16] 15.4%
active: [1] -0.489% | [4] -44.4% | [7] -62.9% | [9] -59.4% | [10] -11.9% | [11] 8.46% | [14] -86.8% | [17] -69.1% | [18] -4.35%

COc1ccc(C(=O)/C=C/c2cccc(Br)c2)cc1S(N)(=O)=O
active: [1] -37% | [2] -33.5% | [3] -65.5% | [4] -80.3% | [5] -39.4% | [6] -81.2% | [7] -95.7% | [8] -80% | [9] -93% | [10] -69.7% | [11] -56.4% | [12] -17% | [13] -42.8% | [14] -98.4% | [15] -34.6% | [16] -55.8% | [17] -91.7% | [18] -55.6%

CN1CCN(c2ccc(C(=O)/C=C/c3cc(C(F)(F)F)cc(C(F)(F)F)c3)cc2)CC1
active: [1] -73.9% | [2] -86.5% | [3] -89.9% | [4] -86.7% | [5] -51% | [6] -86.4% | [7] -97% | [8] -88.9% | [9] -97.4% | [10] -84.2% | [11] -3.47% | [12] -82.3% | [14] -94.9% | [15] -26.4% | [16] -85.4% | [17] -89.7% | [18] -96.8%
